The results in this text go back to PubChem BioAssay (NCATS).

Where “and” joins values, the source holds several entries; their conditions need not be identical. Equal values may be shown once. A number with no mark means an inactive call. Records with an inconclusive call do not appear. Calls of active or inactive are those of the source. Unless noted, calls come from the whole dose curve; as a rule, active = well fitted curve in the direction sought with a large enough effect; inconclusive = small, poorly fitted or top-dose-only effect, or another doubt; inactive = no such curve, though single readings can be large; an effect the other way counts as inactive or inconclusive. A value given as a limit tells only on which side of the number the result lay.

Assay [1] in a line: Cell Viability - Hek293 (AID 427;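 active = compounds whose dose-response curve shows a full or clear partial loss of cell viability, called from curve shape rather than a numeric limit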;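 note: potency is the fitted concentration of half-maximal effect; cells exposed to compound for 40 hours at 37 °C before reading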). The settings on record: qHTS. In short, it runs like this:
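Luminescent ATP read-out (CellTiter-Glo, 20 min RT) after 40 hr compound exposure at 37 °C in complete medium. Signal normalized to DMSO (basal) and 100 uM tamoxifen (100% inhibition); concentration-response fitted with the standard Hill equation to give AC50.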
A general note: In qHTS, concentration-response curves come from the screen itself.

Assay [2] can be described thus: Cell Viability - HepG2 (AID 433; calls by dose curve;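 note: potency is the fitted concentration of half-maximal effect; potency for ATP loss meaning cytotoxicity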). To be noted: qHTS. In short, it runs like this: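 In this qHTS format, a 40 h, 37 °C compound incubation of HepG2 cells in complete medium precedes a 20 min CellTiter-Glo step at room temperature. Tamoxifen and doxorubicin serve as positive controls; Hill-equation fits yield AC50.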
Assay [3] can be described thus: Cell Viability - N2a (AID 540).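 For activity change, negative = cytotoxicity: plate controls were DMSO alone for no effect and tamoxifen control for full effect.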 Note: nearly all actives have a fitted effect of over 45% in size. Note: potency is the fitted concentration of half-maximal effect. The settings on record: N2a mouse neuroblastoma cell viability; activity change, negative = cytotoxicity: at 92.2 µM (top of the series). An outline of the steps:
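Mouse neuroblastoma N2a cells (1500/well) were preincubated 5 hr at 37 °C, then exposed to compounds for 40 hr at 37 °C in complete medium. Viability was read as intracellular ATP by CellTiter-Glo luminescence; AC50 from Hill fits.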

Assay [4] in a line: Cell Viability - SH-SY5Y (AID 544).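 For viability change, negative = cytotoxic: 0% = DMSO alone and -100% = 100 µM tamoxifen.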 Note: nearly all actives have a fitted effect of over 55% in size. Note: potency is the fitted concentration of half-maximal effect. To be noted: SH-SY5Y neuroblastoma cell viability; viability change, negative = cytotoxic: at 92.2 µM (top of the series). An outline of the steps: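 Human neuroblastoma SH-SY5Y cells (1500/well) in complete medium were exposed to compounds for 40 hr at 37 °C; intracellular ATP was then quantified by CellTiter-Glo luminescence after 20 min at room temperature. AC50 came from Hill-equation concentration-response fits.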

Assay [5] can be described thus: Cell Viability - Renal Proximal Tubule (AID 545).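 For activity change, negative = cytotoxicity: 0% = DMSO only and -100% = 100 µM tamoxifen.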 Note: nearly all actives have a fitted effect of over 40% in size. Note: potency is the fitted concentration of half-maximal effect. The settings on record: renal proximal tubule cells viability, primary cells of rat origin; activity change, negative = cytotoxicity: at 91.7 µM (top of the series). An outline of the steps:
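In this qHTS format, normal rat kidney-derived proximal tubule cells in complete culture medium receive compound titrations, then sit 40 hours at 37 °C before luciferase-based ATP quantitation; potency is reported as AC50 from concentration-response curves.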

Assay [6] can be described thus: Cellular Toxicity (caspase-3) BJ (AID 658). The settings on record: BJ fibroblasts, luminescence; Potency: caspase-3 activation; series mostly up to 91.7 µM. In short, it runs like this: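 BJ human foreskin fibroblasts, 1000 cells/well, treated 16 hours at 37 °C in complete medium; caspase 3/7 activity by Caspase-Glo luminescence after 1 hr at room temperature. Normalized to DMSO and 10 uM staurosporine; AC50 from Hill fits.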

Assay [7] is described as follows: Cellular Toxicity (caspase-3) MRC-5 (AID 659). The settings on record: MRC-5 cells, luminescence, normalized: DMSO 0%, 10 µM staurosporine 100%; series mostly up to 91.7 µM. An outline of the steps: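 MRC-5 human normal lung fibroblasts, 1500 cells/well, treated 16 h at 37 °C in complete medium. Caspase 3/7 measured by Caspase-Glo luminescence after 1 h at room temperature. Normalized to DMSO and 10 uM staurosporine; AC50 from Hill fit.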

The nature of assay [8]: Cellular Toxicity (caspase-3) SK-N-SH (AID 661). To be noted: SK-N-SH caspase-3 activation, qHTS; caspase-3 activation: at 91.7 µM (top of the series), DMSO as zero, staurosporine as full. An outline of the steps: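 SK-N-SH human neuroblastoma cells (1500/well) were treated with compounds for 16 hr at 37 °C in complete medium; caspase 3/7 activity was read by Caspase-Glo luminescence. AC50 came from Hill fits of data normalized to DMSO and 10 uM staurosporine.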

Assay [9] can be described thus: Cellular Toxicity (caspase-3) Renal Proximal Tubule (AID 667).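 Note: cells exposed to compound for 16 hours at 37 °C before detection.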 To be noted: renal proximal tubule cells, primary cells freshly taken from rat, solvent-only wells 0%, staurosporine 100%; series mostly up to 91.7 µM. An outline of the steps:
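Caspase-Glo 3/7 read-out, rat primary kidney proximal tubule cells. Compound exposure 16 h, 37 °C; detection after 1 h at RT. Activity scaled to DMSO and 10 uM staurosporine.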

Assay [10] in a line: MultiTox-Fluor Cytotoxicity Assay - LYMP1-003 - Dead Cells (AID 961). Note: nearly all actives have a fitted effect of over 70% in size. Note: potency is the fitted concentration of half-maximal effect. The settings on record: LYMP1-003 lymphoblastoid cells, dead-cell protease fluorescence; series mostly up to 92.2 µM. An outline of the steps: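 Human lymphoblastoid LYMP1-003 cells (2500/well) were treated with compounds for 16 hr at 37 C in complete medium. Dead-cell protease release was read by bis-AAF-R110 fluorescence (Ex/Em 485/520). AC50 came from Hill fits, normalized to DMSO and 15 uM tetraoctylammonium bromide.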

Assay [11] in a line: MultiTox-Fluor Cytotoxicity Assay - LYMP1-003 - Live Cells (AID 962). Note: potency is the fitted concentration of half-maximal effect. The settings on record: LYMP1-003 lymphoblastoid cells, MultiTox-Fluor live-cell protease fluorescence; series mostly up to 92.2 µM. An outline of the steps: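 LYMP1-003 human lymphoblastoid cells (2500/well) in complete medium were preincubated 5 hr at 37 C, then exposed to compounds for 16 hr at 37 C. Live-cell protease cleavage of GF-AFC read by fluorescence (Ex/Em 405/510); AC50 from Hill fits.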

Assay [12] is described as follows: Cell Viability - LYMP1-003 - Assay at 24 hr (AID 963).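 For viability change, negative = cytotoxic: plate controls were DMSO only for no effect and tetraoctylammonium bromide positive control for full effect.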 Note: potency is the fitted concentration of half-maximal effect. The settings on record: LYMP1-003 lymphoblastoid cell viability; series mostly up to 92.2 µM. An outline of the steps:
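Human lymphoblastoid LYMP1-003 cells (2500/well) were rested 5 hr at 37 C, then exposed to compounds in complete medium for 24 hr at 37 C. Cellular ATP was quantified by CellTiter-Glo luminescence, and AC50 values came from Hill fits of concentration-response data.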

Assay [13] is described as follows: Cell Viability - LYMP2-004 (AID 966).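 For activity change, negative = cytotoxicity: plate controls were DMSO only for no effect and tetraoctylammonium bromide control for full effect.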 Note: nearly all actives have a fitted effect of over 65% in size. Note: potency is the fitted concentration of half-maximal effect. The settings on record: LYMP2-004 lymphoblastoid cell viability, qHTS; series mostly up to 92.2 µM. In short, it runs like this:
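Human lymphoblastoid cells (2500/well) in complete medium were treated with compounds for 24 hr at 37 C, then intracellular ATP was measured by CellTiter-Glo luminescence. AC50 values came from Hill-equation fits of concentration-response data.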

Assay [14] can be described thus: Cell Viability - LYMP2-009 (AID 968). Note: nearly all actives have a fitted effect of over 55% in size. Note: potency is the fitted concentration of half-maximal effect. The settings on record: LYMP2-009 lymphoblastoid cell viability; series mostly up to 92.2 µM.
Assay [15] can be described thus: Cell Viability - LYMP2-019 (AID 973).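 For activity change, negative = cytotoxicity: 0% = DMSO alone and full effect = 92 µM tetraoctylammonium bromide.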 Note: nearly all actives have a fitted effect of over 55% in size. Note: potency is the fitted concentration of half-maximal effect. To be noted: LYMP2-019 lymphoblastoid cell line viability; series mostly up to 92.2 µM. In short, it runs like this: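 Human lymphoblastoid cells were seeded at 2500 cells/well, preincubated 5 hr at 37 C, then exposed to compounds for 24 hr at 37 C in complete medium. Intracellular ATP was measured by CellTiter-Glo luminescence; AC50 from Hill fits.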

A short description of assay [16]: Cell Viability - LYMP2-021 (AID 974). For activity change, negative = cytotoxicity: % is set by controls: 0 for no effect and ±100 for the full control effect.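 Note: compound exposure lasts 24 hours at 37 °C; nearly all actives have a fitted effect of over 55% in size.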 Note: potency is the fitted concentration of half-maximal effect. To be noted: LYMP2-021 lymphoblastoid cells viability; series mostly up to 92.2 µM. In short, it runs like this:
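Human lymphoblastoid cells (2500/well) were preincubated 5 hr at 37 C, then exposed to compounds for 24 hr at 37 C in complete medium. Intracellular ATP was read by CellTiter-Glo luminescence; AC50 came from Hill-equation fits of concentration-response data.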

Assay [17] can be described thus: Cell Viability - LYMP2-023 (AID 975).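 For activity change, negative = cytotoxicity: cellular ATP measured by luciferase luminescence as viability proxy; plate controls were DMSO only for no effect and 92 µM tetraoctylammonium bromide control for full effect.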 Note: nearly all actives have a fitted effect of over 55% in size. Note: potency is the fitted concentration of half-maximal effect. To be noted: LYMP2-023 lymphoblastoid cell viability; series mostly up to 92.2 µM. An outline of the steps:
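Human lymphoblastoid cells (2500/well) were preincubated 5 hr at 37 C, then exposed to compounds for 24 hr at 37 C in complete medium. Cellular ATP was read by CellTiter-Glo luminescence, and AC50 came from Hill-equation fits.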

Assay [18] in a line: Cell Viability - LYMP1-002 - Assay at 24 hr (AID 993). For activity change, negative = cytotoxicity: % is set by controls: 0 for no effect and ±100 for the full control effect. Note: potency is the fitted concentration of half-maximal effect. To be noted: LYMP1-002 lymphoblastoid cells viability; series mostly up to 92.2 µM. An outline of the steps: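 Human lymphoblastoid LYMP1-002 cells, 2500/well in complete medium, were treated with compounds for 24 h at 37 C; intracellular ATP was read by CellTiter-Glo luminescence. AC50 values came from Hill-equation fits of qHTS concentration-response data.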

Assay [19] is described as follows: qHTS assay for small molecule agonists of the antioxidant response element (ARE) signaling pathway measured by Nrf2-dependant transcriptional activity (AID 720636; active = well fitted curve in the direction sought with a large enough effect in the repeat runs; an effect the other way counts as inactive or inconclusive; note: % of control where 0% means no effect). The settings on record: ARE-luc HepG2, Nrf2 luciferase reporter, 16 h; series mostly up to 92.4 µM. In short, it runs like this: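 Cells: ARE-luc HepG2 with Nrf2-responsive luciferase. Medium contained 1% dialyzed FBS. Compound exposure lasted 16 hr at 37 C and 5% CO2, followed by ONE-Glo luciferase detection.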

A short description of assay [20]: qHTS assay for cell viability of the p53RE-bla HCT-116 cell line (AID 743292). For activity change, negative = cytotoxicity: % is set by controls: 0 for no effect and ±100 for the full control effect. Note: nearly all actives have a fitted effect of over 55% in size. Note: potency is the fitted concentration of half-maximal effect. The settings on record: p53RE-bla HCT-116 viability, ATP luminescence, 16 h; series mostly up to 95 µM. In short, it runs like this:
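HCT-116 p53RE-bla cells seeded 4,000/well; 5 h at 37 C; compound (DMSO) added; 16 h at 37 C; CellTiter-Glo added, 30 min RT; luminescence read.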

Consider `CCC(C)Nc1ccc(NC(C)CC)cc1` (stereo not drawn), for which the Potency in assay [1] was 19.3 µM (active); in assay [2], 13.5 µM (active); in assay [3], 15.8 µM (active); in assay [4], 5.01 µM (active); in assay [10], 12.6 µM (active); in assay [11], 12.6 µM (active). For the same compound, the Potency in assay [12] was 12.6 µM (active); in assay [13], 6.31 µM (active); in assay [14], 3.98 µM (active); in [15] it was 5.01 µM (active); in assay [16] it was 3.98 µM (active); in assay [17] it was 6.31 µM (active). The Potency in assay [18] is 15.8 µM (active); in assay [20] it was 35.5 µM (active) and 28.2 µM (active). Also, in assay [5], the activity change, negative = cytotoxicity is -100% (active). Besides, the Potency result in [6] and in assay [19] was “inactive” in each case. In addition, the call in [7] and in [9] was inactive. The caspase-3 activation in assay [8] was -5.96%.

Regarding `Cc1cc(O)c(C(C)(C)C)cc1Sc1cc(C(C)(C)C)c(O)cc1C`, the Potency is 33.7 µM (active) in assay [1]; 32.3 µM (active) in assay [2]; 12.6 µM (active) in assay [3]; 31.6 µM (active) in [4]; 25.1 µM (active) in assay [5]; 31.6 µM (active) in assay [10]. Further, the Potency in assay [11] is 39.8 µM (active); in assay [12], 39.8 µM (active); in assay [13], 31.6 µM (active); in assay [14], 50.1 µM (active); in assay [15], 39.8 µM (active); in [16] it was 31.6 µM (active). In addition, the Potency in assay [17] was 50.1 µM (active); in assay [18], 31.6 µM (active); in [20], 28.2 µM (active) and 25.1 µM (active). Also, the Potency result in assay [19] is “inactive”.

With `CCCCCC/C(C=O)=C\c1ccccc1`, the Potency in [1] and in [2] was above 92 µM throughout. Moreover, the Potency entry in [3], in [4], in [5], in assay [6], in assay [10] and in assay [11] was “inactive” each time. Further, the Potency result in [12], in assay [13], in assay [14], in assay [15], in assay [16] and in assay [17] was “inactive” throughout. The Potency entry in assay [18], in [19] and in [20] was “inactive” throughout. In addition, the call in assay [7] and in [9] was inactive. Moreover, in assay [8], the caspase-3 activation was -0.582%.

With `CO[C@H]1/C=C/O[C@@]2(C)Oc3c(C)c(O)c4c(O)c(c5c(c4c3C2=O)NC2(CCN(CC(C)C)CC2)N=5)=NC(=O)/C(C)=C\C=C\[C@H](C)[C@H](O)[C@@H](C)[C@@H](O)[C@@H](C)[C@H](OC(C)=O)[C@@H]1C`, the Potency in [2] is above 92 µM. Further, the Potency result in assay [3], in assay [6], in assay [10], in assay [11], in assay [12] and in [13] was “inactive” throughout. Moreover, the Potency result in assay [14], in assay [15], in assay [16], in [17], in assay [18] and in assay [19] was “inactive” throughout. Moreover, the Potency result in assay [20] is “inactive”. For the same compound, the compound was classed as inactive in assay [7] and in assay [9]. Moreover, the caspase-3 activation in assay [8] is 5.74%.
